Measured values published in PubChem BioAssay AID1347417 (National Center for Advancing Translational Sciences (NCATS), 2020).
About 5,300 (4.4%) of roughly 120,000 compounds were called active. Not shown: some 22% with an inconclusive outcome. Calls follow the shape of the dose curve; as a rule, active = well fitted inhibition curve with a large enough effect; inconclusive = small, poorly fitted or top-dose-only effect; inactive = no such curve, though single readings can be large or run the other way. Shown is part of a subset that was picked to be rich in actives.

Assay: qHTS Primary assay for Inhibitors of Plasmodium falciparum Dd2 growth in vitro; also: nearly all actives have a fitted effect of over 65% in size;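 as to activity, negative = inhibition: plate controls were DMSO vehicle for no effect and reference drug for full effect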
Settings: P. falciparum Dd2 growth, SYBR Green, 72 h; series mostly up to 28.9 µM; activity, negative = inhibition: at the top concentration
In short: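 Readout: SYBR Green fluorescence, 485 nm excitation, 535 nm emission, after ~16 h lysis at 37C. Before that, Dd2-infected red cells (2.5% hematocrit) grew 72 h with compound, 29 uM top final concentration.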
Potency is read from the fitted curve at half-maximal effect.

| Compound | activity, negative = inhibition | outcome | Potency |
| --- | --- | --- | --- |
| CC(C)(C)c1nc(C(=O)N2CCOCC2)n2ccccc12 | -15.6% [at 44.1 µM] (inactive) |  |  |
| Cc1ccccc1NC(=O)CCOc1ccccc1 | -14.8% (inactive) |  |  |
| COC(=O)N1CCC2(CC1)C(=NC1CCCC1)NC(=O)N2c1cc(F)cc(F)c1 | 0.0213% (inactive) |  |  |
| CCC(CC)C(=O)N[C@H]1C[C@@H](Cc2cc(COc3ccccc3)on2)C1(C)C |  | inactive [at 44.1 µM] |  |
| O=C(c1cccc(F)c1)N1CCOC[C@H](Oc2ccc(C(F)(F)F)cc2)C1 |  | inactive [at 44.1 µM] |  |
| CCc1nc2nc(C)cc(Nc3ccc(F)c(Cl)c3)n2n1 |  |  | 3.55 µM (active) |
| NCC(=O)N1Cc2ccccc2CC2(CCCCN2CC2CCOCC2)C1 (centres undefined) | -17.2% (inactive) |  |  |
| Cc1nn2c(c1-c1ccccc1Oc1ccccc1)N(C(=O)C(C)C)CCC2 |  |  | 10 µM (active) |
| CC(C)c1nc(CNC(=O)c2ccc(N(C)C)nc2)no1 | -11.6% (inactive) |  |  |
| CC(C)CN1CCOC[C@H](Oc2ccc(S(C)(=O)=O)cc2)C1 | -22.7% [at 44.1 µM] (inactive) |  |  |
| Cc1n[nH]c(C)c1CCC(=O)N[C@@H]1CN(S(C)(=O)=O)C[C@H]1CN(C)C | 52.8% (inactive) |  |  |
| COc1ccc(C2Sc3ccccc3NC3=C2C(=O)c2ccccc23)c(OC)c1OC (centres undefined) |  |  | 0.316 µM (active) |
| CCCC1c2nccn2CCCN1C(=O)c1ccc(OC)nc1 (centres undefined) | 11.3% (inactive) |  |  |
| Cc1cnc(CCNC(=O)c2cn(C)cn2)n1C1CC1 | -21% (inactive) |  |  |
| O=C1NC(=NC2CCCCC2)C2(CCCN(S(=O)(=O)c3cccs3)C2)N1c1cc(F)cc(F)c1 (centres undefined) | -26.6% (inactive) |  |  |
| COc1ccc(C(=O)N2CCCCCCNC(=O)CC2)cn1 | -6.17% (inactive) |  |  |
| O=C(c1ccccc1)N1Cc2ccccc2CC2(CCCN2CC2CCNC2)C1 (centres undefined) | -21.9% (inactive) |  |  |
| O=C(c1ccc(C(F)(F)F)cc1)N1CCc2nc(C3CC3)nc(-c3ccc(Cl)cc3)c2C1 | -11.2% (inactive) |  |  |
| CSc1nccc(N2CCC(c3nccn3Cc3cccnc3)CC2)n1 | -28.9% (inactive) |  |  |
| CC(NC(=O)c1noc(-c2ccc(F)cc2)n1)c1ccc(F)cc1 (centres undefined) |  | inactive; activator; fitted 0.8913 uM |  |
| Cc1cc(C(=O)NCC2Cn3cccc3C(=O)N2C)nn1C (centres undefined) | -22.3% (inactive) |  |  |
| OC1CC([C@@H](Cc2ccccn2)NC2CCC3(CCNCC3)CC2)C1 (some centres undefined) | -1.91% (inactive) |  |  |
| Cc1ccc(-c2nnc(C3CN(C(=O)c4cc(C)cc(C)c4)CC34CCOCC4)o2)cc1 (centres undefined) | -5.46% (inactive) |  |  |

| Compound | activity, negative = inhibition | outcome | Potency |
| --- | --- | --- | --- |
| Cc1ccccc1-c1[nH]nc2ncc(-c3ccccc3)nc12 |  |  | 3.98 µM (active) |
| CS(=O)(=O)c1cnc(NCCc2cnc[nH]2)nc1C1CCCNC1 (centres undefined) |  | inactive |  |
| CC(C)CN1CCN(C2CCOC3(CCN(S(=O)(=O)c4cccs4)CC3)C2)CC1 (centres undefined) | -11.2% (inactive) |  |  |
| CCCOc1ccc(C2c3c(-c4ccccc4O)n[nH]c3C(=O)N2Cc2cccnc2)cc1 (centres undefined) | -2.57% (inactive) |  |  |
| O=C1NCCOCCCN(C(=O)NCCc2ccccc2)[C@H]2CCC[C@@H]12 | 17.8% (inactive) |  |  |
| COC(=O)c1scc(-c2ccccc2)c1S(=O)(=O)Nc1ccccc1 | 13.8% (inactive) |  |  |
| Cc1cccc(C)c1NC(=O)Cn1ccn2nc(-c3ccccc3)c(CO)c2c1=O | 29.5% (inactive) |  |  |
| CC1CCCN(Cc2c(O)ccc3c(=O)c(Oc4ccc(C(C)(C)C)cc4)c(C(F)(F)F)oc23)C1 (centres undefined) |  |  | 0.316 µM (active) |
| O=C(c1ccccc1)N1CCC2(CC1)C(=O)NCN2C(=O)CCCN1CCCC1 | -16.4% (inactive) |  |  |
| CCC(CC)C(=O)N1CCC(N2CCCC(C(=O)NCc3ccccc3)C2)CC1 (centres undefined) |  |  | 10 µM (active) |
| CCOc1ccc(C(=O)/C=C/c2cn(CC(O)CN3CCCCCC3)c3ccccc23)cc1 (centres undefined) |  |  | 12.6 µM (active) |
| Fc1ccc(NC2CCCN(Cc3ccc(C#Cc4cncnc4)cc3)C2)cc1F (centres undefined) |  | inactive |  |
| COc1ccc(-c2cc(N3CCCN(C(=O)c4ccc(OC)cc4C)CC3)n[nH]2)cc1 | -0.81% (inactive) |  |  |
| CC(C)c1ccc(NC(=O)c2ccc3c(O)c(S(=O)(=O)c4ccccc4)c(=O)[nH]c3c2)cc1 |  |  | 11.2 µM (active) |
| CN(Cc1ccc2c(c1)OCO2)C(=O)C1(C)CCOCC1 | -15.2% [at 44.1 µM] (inactive) |  |  |
| COc1ccc(-c2nc(C(C)C)nc3c2CN(C(=O)c2ccc(C(F)(F)F)cc2)CC3)cc1 |  | inactive |  |
| COCCn1nc2n(c1=O)CCN(C(=O)c1ccco1)CC2 |  | inactive; activator; fitted 3.1623 uM |  |
| CC(=O)Nc1cccc(NC(=O)C2CC(=O)N(c3n[nH]c4ccccc34)C2)c1 (centres undefined) | -10.6% (inactive) |  |  |
| C=CCN(C)C(=O)[C@@H](C)C1CC[C@@]2(C)Cc3sc(Nc4c(Cl)cccc4Cl)nc3[C@@H](C)[C@@H]2[C@H]1O (some centres undefined) | -6.82% (inactive) |  |  |
| Cc1ncsc1C1N(C2CCN(C(=O)c3ccncc3)CC2)C(=O)C12CCCC2 (centres undefined) | -4.33% (inactive) |  |  |
| COc1cccc(CNCc2c(C(=O)O)n(Cc3ccc(C)cc3)c3cc(C)ccc23)c1OC |  |  | 10 µM (active) |
| COc1ccc(CNC(=O)NCC(=O)N2CCCCCCNC(=O)CC2c2ccccc2)cc1 (centres undefined) |  |  | 8.91 µM (active) |
| CC(C)(C)C(=O)Cn1ccn2nc3c(c2c1=O)CCCC3 | -23.6% (inactive) |  |  |

| Compound | activity, negative = inhibition | outcome | Potency |
| --- | --- | --- | --- |
| CN(C)c1ccc(NC(=O)Cn2nc3n(c2=O)CCCCC3)cc1 | 32.9% (inactive) |  |  |
| O=c1[nH]c(N2CCOCC2)nc2c1CCN(Cc1cccc(F)c1)CC2 |  | inactive [at 5.79 µM] |  |
| CCCC(=O)N1CCC(N2C(=O)C(O)C23CCCCC3)CC1 (centres undefined) |  | inactive |  |
| COc1cc(C(=O)Nc2ccc(-n3c(C)nc4ccccc4c3=O)cc2)cc(OC)c1OC | -5.62% (inactive) |  |  |
| CC1(C)[C@H](Cc2cc(-c3ccccc3)on2)C[C@@H]1NS(C)(=O)=O |  | inactive [at 44.1 µM] |  |
| CC(=O)c1c(C)n(S(=O)(=O)c2ccc(Cl)cc2)c2ccc(NS(=O)(=O)c3ccc(Cl)cc3)cc12 |  |  | 11.2 µM (active) |
| COc1cccc(C(=O)c2sc3nc(-c4ccccc4)cc(C(F)(F)F)c3c2N)c1 | -9.26% (inactive) |  |  |
| COc1ccc(-c2nc(S(=O)(=O)c3ccccc3)c(N3CCCCC3)o2)cc1 | 10% (inactive) |  |  |
| Cc1ccc(C(=O)N2CCC(CCC(=O)NC3CCCCC3)CC2)cc1 | -9.5% (inactive) |  |  |
| Cc1cc(Cn2cc3c4c(cccc42)[C@H](CC(C)C)N[C@H](C(=O)N2CCCCCC2)C3)no1 | -18.5% (inactive) |  |  |
| CCOC(=O)c1c(C)oc2nc(C)nc(N(CC(C)C)CC(C)C)c12 |  |  | 10 µM (active) |
| Cn1nc2n(c1=O)CCN(C(=O)C1CC=CCC1)CC2 (centres undefined) | 12.7% (inactive) |  |  |
| O=C(NCc1ccc2c(c1)OCO2)c1noc(-c2ccc(F)cc2)n1 |  | inactive |  |
| Cc1cccc(CC(=O)N2CCC(c3noc(COCC4CC4)n3)CC2)c1 | -11.1% (inactive) |  |  |
| CC(C)(C)OC(=O)N1CCC(c2c(C(=O)NCCc3ccsc3)cnn2-c2ccc(F)cc2F)CC1 |  |  | 8.91 µM (active) |
| COCc1nncn1C1CCN(C(=O)c2ccccc2OC(F)(F)F)CC1 |  |  | 10 µM (active) |
| CCOc1ccccc1NC(=O)C1=C(C)Nc2ncnn2C1c1ccc(NC(C)=O)cc1 (centres undefined) | 22.7% (inactive) |  |  |
| CC(C)c1ccc(C2CC(=O)N3CN(C4CCCCC4)CSC3=C2C#N)cc1 (centres undefined) |  |  | 11.2 µM (active) |
| O=C1NCc2ccccc2CC12CCN(Cc1cccc(Cl)c1)CC2 | -22.5% (inactive) |  |  |
| O=C(c1ccc2cc[nH]c2c1)N1CCCN(c2cc(-c3ccc(Cl)cc3)[nH]n2)CC1 | -29.3% (inactive) |  |  |
| CCOc1ccc(NC(=O)Cn2cc(C(=O)c3ccc(C)cc3)c(=O)c3cc4c(cc32)OCCO4)cc1 | 13% (inactive) |  |  |
| O=C1CC2(CCN(C(=O)CCn3ccccc3=O)C2)C(=O)N1 (centres undefined) | -9.42% (inactive) |  |  |
| OC1(CN2CCC(CCn3cccn3)CC2)CNCCOC1 (centres undefined) | -13.6% (inactive) |  |  |
